Results as given in PubChem BioAssay AID504339 (National Center for Advancing Translational Sciences (NCATS), 2011).
In all, about 390,000 compounds went through this assay and about 17,000 (4.4%) were called active. Not shown: some 8% with an inconclusive outcome. What follows is part of a selection rich in actives, with near analogues and random picks from the rest. Values without a mark were called inactive. Calls follow the shape of the dose curve; as a rule, active = well fitted inhibition curve with a large enough effect; inconclusive = small, poorly fitted or top-dose-only effect; inactive = no such curve, though single readings can be large or run the other way.

Target: Lysine-specific demethylase 4A (Homo sapiens) (UniProt O75164)
Sequence (O75164 whole entry, looked up, the tested form may be a part): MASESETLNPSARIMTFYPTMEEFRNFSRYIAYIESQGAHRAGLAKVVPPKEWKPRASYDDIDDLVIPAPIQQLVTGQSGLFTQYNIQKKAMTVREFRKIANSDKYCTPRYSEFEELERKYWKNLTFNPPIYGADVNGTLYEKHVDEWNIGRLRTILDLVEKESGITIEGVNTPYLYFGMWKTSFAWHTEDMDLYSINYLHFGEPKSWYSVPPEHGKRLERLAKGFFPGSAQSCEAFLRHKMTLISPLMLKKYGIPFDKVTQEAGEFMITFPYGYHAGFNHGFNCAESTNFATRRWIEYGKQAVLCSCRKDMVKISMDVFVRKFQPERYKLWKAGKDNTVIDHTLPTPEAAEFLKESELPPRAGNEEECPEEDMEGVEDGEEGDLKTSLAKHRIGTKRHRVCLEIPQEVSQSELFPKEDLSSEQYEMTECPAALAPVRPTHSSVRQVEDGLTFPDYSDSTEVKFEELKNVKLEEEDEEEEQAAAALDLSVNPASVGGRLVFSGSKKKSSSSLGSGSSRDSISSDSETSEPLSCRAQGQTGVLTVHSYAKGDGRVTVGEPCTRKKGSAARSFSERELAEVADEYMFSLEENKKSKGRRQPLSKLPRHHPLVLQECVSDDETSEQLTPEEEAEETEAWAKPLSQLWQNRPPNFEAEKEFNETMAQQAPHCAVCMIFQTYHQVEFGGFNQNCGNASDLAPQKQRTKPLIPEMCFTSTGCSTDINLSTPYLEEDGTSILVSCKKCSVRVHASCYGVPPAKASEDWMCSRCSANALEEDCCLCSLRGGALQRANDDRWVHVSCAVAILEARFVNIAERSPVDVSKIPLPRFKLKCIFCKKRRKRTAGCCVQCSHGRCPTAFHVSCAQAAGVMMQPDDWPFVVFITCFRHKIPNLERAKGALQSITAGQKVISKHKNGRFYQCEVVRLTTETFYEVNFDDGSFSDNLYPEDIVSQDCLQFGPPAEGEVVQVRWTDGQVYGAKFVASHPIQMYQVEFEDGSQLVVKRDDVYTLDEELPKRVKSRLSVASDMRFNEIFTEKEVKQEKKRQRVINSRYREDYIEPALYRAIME
Assay: qHTS Assay for Inhibitors of JMJD2A-Tudor Domain; also: nearly all actives have a fitted effect of over 50% in size
Conditions: AlphaScreen JMJD2A-Tudor / H3K4me3 peptide binding; series mostly up to 114 µM; activity change, negative = inhibition: at the top concentration
% is scaled to controls: 0 for no effect and ±100 for the full control effect; potency is read from the fitted curve at half-maximal effect.

Row | Structure (SMILES) | activity change, negative = inhibition [%] | Potency
1 | COc1cccc(/C=N/Nc2ccc(S(=O)(=O)Nc3ccccc3C(=O)O)cc2[N+](=O)[O-])c1O |  | 44.7 µM (active)
2 | O=C(NCc1ccc2c(c1)CCN2C(=O)c1ccccc1)c1ccccc1 | -5 | 
3 | Cc1ccc(C)c(Cn2c(C)c(CNCc3ccc(F)cc3)c(C(=O)O)c2C)c1 | -25.5 | 
4 | Cc1cc(C)cc(C(=O)NC2C(=O)N3C(C(=O)O)=C(CSc4nnc(C)s4)CSC23)c1 (stereo unspecified) |  | 79.4 µM (active)
5 | CN(C)c1ccc(C(CC(=O)O)C(=O)O)cc1 (stereo unspecified) | -19.5 | 
6 | COc1ccc(C)cc1NC(=O)C(=O)NCCc1sc(-c2cccc(C)c2)nc1C | -6.13 | 
7 | O=C(Cc1nn[nH]n1)NCCC1=CCCCC1 |  | 50.1 µM (active)
8 | CN(CC(=O)Nc1ccc(N2CCOCC2)cc1)CC(=O)Nc1ccccc1[N+](=O)[O-] | -5.3 | 
9 | O=C(Oc1ccc([N+](=O)[O-])cc1)c1ccc2ccccc2n1 |  | 28.2 µM (active)
10 | CCN(Cc1ccccc1)S(=O)(=O)c1ccc2c(c1)CCCN2C(C)=O | -0.968 | 
11 | COc1ccc(-c2nc3sc(CCNC(=O)C(C)(C)C)c(C)n3n2)cc1 | -14 | 
12 | CCOC(=O)c1oc2ccc(S(=O)(=O)n3nc(-c4ccccc4OC)cc3N)cc2c1C | -22.2 | 
13 | CCCCCCn1nnc2sc(-c3ccccc3)cc2c1=O | -6.6 | 
14 | COc1ccc(Cl)cc1-n1c(CCC(=O)O)ccc1-c1ccc(C)cc1 | -35.3 | 
15 | O=C(CCCCn1c(=O)c2ccccc2n(CC(=O)Nc2cccc(C(F)(F)F)c2)c1=O)NCc1ccc2c(c1)OCO2 | -16.7 | 
16 | CCN(C(=O)COC(=O)c1ccccc1O)c1cccc2ccccc12 | 5.48 | 
17 | Cc1cccc(N2CCN(C(=O)c3cc4c(=O)oc5ccccc5c4s3)CC2C)c1 (stereo unspecified) | -25.3 | 
18 | COc1ccc(CCNc2ncnc3onc(-c4ccc(Cl)cc4)c23)c(OC)c1 | 3.24 | 
19 | CCCCS(=O)(=O)c1oc(-c2cccs2)nc1S(=O)(=O)c1ccccc1 | -4.51 | 
20 | O=C(CSc1nccn1Cc1ccc(Cl)cc1)NCc1ccccc1 | -23.4 | 
21 | FC(F)(F)c1ccc(-n2cn[nH]c2=S)cc1 |  | 8.91 µM (active)
22 | Cc1ccc(C)c(N2CCN(c3ccc4cc(S(=O)(=O)N5CCC(C)CC5)ccc4n3)CC2)c1 | 15.9 | 
23 | CCn1c2ccccc2c2nnc(N3CCN(c4cc(C)ccc4C)CC3)nc21 | -12.2 | 

Row | Structure (SMILES) | activity change, negative = inhibition [%] | Potency
24 | CC1=C(c2ccc(C)c(C)c2)S(=O)(=O)NC1=NCc1ccccc1Cl | -22.5 | 
25 | COc1ccc(CN2CCNC(=O)C2CC(=O)N(C)Cc2ccccn2)cc1OC (stereo unspecified) |  | 14.1 µM (active)
26 | Cn1c(SCC(=O)N2CCCC2)nnc1-c1ccc2c(c1)OCO2 | -0.758 | 
27 | COc1cc(F)c(S(=O)(=O)N2CCCN(S(=O)(=O)c3ccc(N)cc3)CC2)c(F)c1 | -14.3 | 
28 | COc1cccc(-n2c(=O)c3c(C)c(C(=O)N(C)C)sc3n(Cc3cccc(C)c3)c2=O)c1 | -16.7 | 
29 | O=C(NCc1nnc(C(=O)Nc2ccc(C(F)(F)F)cc2Cl)o1)c1ccccc1 | -20.5 | 
30 | CCCCCCSc1ccc([C@@H]2[C@H]3C(=O)N(CC)C(=O)[C@H]3[C@]3(C(=O)OC)CCCCN23)cc1 | -7.64 | 
31 | Oc1ccc2ccccc2c1N=Nc1nccs1 |  | 5.62 µM (active)
32 | S=c1[nH]nc(-c2cccs2)n1/N=C/c1cccs1 |  | 10 µM (active)
33 | Brc1ccccc1CN1CCC(Cc2ccccc2)CC1 |  | 0.794 µM (active)
34 | COc1ccc(NC(=O)C2CCCN(S(=O)(=O)c3cccc4nonc34)C2)cc1Cl (stereo unspecified) | 2.05 | 
35 | CC(=O)c1ccc(N2CCN(C(=O)CCc3ccccc3)CC2)cc1 | -19.3 | 
36 | CC1=C(C(=O)Nc2ccccc2Cl)C(c2cccs2)n2ncnc2N1 (stereo unspecified) | -9.58 | 
37 | Cc1ccc(S(=O)(=O)N2CCN(C(=O)N3CCOCC3)CC2)c(C)c1 | -0.328 | 
38 | Cc1cc(N2C(=O)C(=O)/C(=C(/O)c3ccccc3)C2c2cccc(Br)c2)no1 (stereo unspecified) | -28.3 | 
39 | CC1(C)SC2c3ccccc3C(=O)N2[C@@H]1C(=O)NCc1ccco1 (stereo partly specified) | -15.6 | 
40 | O=C(/C=C/Sc1ncn[nH]1)c1ccc(Cl)cc1 |  | 31.6 µM (active)
41 | CC(C)c1ccc(NC(=O)C2CCN(c3nc(-c4ccc(C(C)C)cc4)no3)CC2)cc1 | -15.6 | 
42 | CCc1ccccc1NC(=O)Cc1ccc(NC(=O)N2CCCCc3ccccc32)cc1 | -15 | 
43 | Cc1cc(C)cc(NS(=O)(=O)c2ccc3[nH]cc(C(=O)N4CCCCC4)c(=O)c3c2)c1 | -28.7 | 
44 | COc1cccc(C(=O)NC2CCN(C#N)CC2)c1 | -17.8 | 
45 | CCn1c(SCC(=O)c2ccc3ccccc3c2)nnc1-c1cccs1 |  | 79.4 µM (active)
46 | COc1ccc(NC(=O)Cn2c(=O)cc(C)c3c(C)nn(-c4cccc(Cl)c4C)c32)cc1OC | -2.88 | 
